Data: PubChem BioAssay AID1159580 (chemical genetic matrix, 2015)
Values joined by “and” are separate entries in the source; they are usually repeats but may differ in a detail not shown here. Equal entries are not always repeated. About 2,000 (36%) of roughly 5,500 compounds were called active. Roughly 18% stayed inconclusive and do not appear here. Rule as the data show it: active = normalized growth mostly below about 0.91 (no sharp cut-off); inconclusive = no clear call, values can overlap the other calls; inactive = mostly above about 0.92. The list shows a part of the results.

Assay: chemical genetic growth profiling, strain panel (AID 1159580);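 also: tested at 20 µM; growth read once vehicle control cultures reached saturation at 30 °C; 1 = growth at the plate median or of vehicle wells; lower values mean less growth of the strain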
Conditions: S. cerevisiae deletion strains, growth OD

Measured: normalized growth

O=C1N=C(O)CN1/N=C\c1ccc(-c2ccc([N+](=O)[O-])cc2)o1
inactive: locus YAL013W, strain DEP1, hits give low values 1.01 and 0.985 | locus YAL021C, strain ccr4, hits give low values 0.948 | locus YAL026C, strain drs2, hits give low values 0.981 | locus YAL030W, strain snc1, hits give low values 0.986 | locus YAL040C, strain CLN3, hits give low values 1.03 | locus YBL061C, strain skt5, hits give low values 1 | locus YBR009C, strain hhf1, hits give low values 1 | locus YBR021W, strain FUR4, hits give low values 1.03 | locus YBR023C, strain chs3, hits give low values 0.998 | locus YBR171W, strain sec66, hits give low values 0.98 | locus YBR229C, strain ROT2, hits give low values 1.01 | locus YBR231C, strain swc5, hits give low values 0.971 | locus YBR279W, strain paf1, hits give low values 0.974 | locus YCL011C, strain gbp2, hits give low values 0.989 | locus YCL016C, strain dcc1, hits give low values 0.985 | locus YCL029C, strain bik1, hits give low values 1.04 | locus YCL061C, strain MRC1 (second series), hits give low values 1.01 | locus YCL061C, strain MRC1, hits give low values 0.987 | locus YCL069W, strain vba3, hits give low values 0.974 | locus YCR088W, strain abp1, hits give low values 0.973 | locus YDL005C, strain med2, hits give low values 0.973 | locus YDL035C, strain GPR1, hits give low values 1.03 | locus YDL040C, strain nat1, hits give low values 0.978 | locus YDL074C, strain BRE1, hits give low values 1.04 | locus YDL101C, strain DUN1, hits give low values 1.01 | locus YDL134C, strain PPH21, hits give low values 1.02 | locus YDL185W, strain tfp1, hits give low values 1.04 | locus YDL192W, strain arf1, hits give low values 1.03 | locus YDR001C, strain nth1, hits give low values 0.977 | locus YDR069C, strain doa4, hits give low values 0.987 | locus YDR101C, strain arx1, hits give low values 1.02 | locus YDR137W, strain rgp1, hits give low values 0.918 | locus YDR150W, strain NUM1, hits give low values 1.03 and 1 | locus YDR159W, strain sac3, hits give low values 0.966 | locus YDR162C, strain NBP2, hits give low values 1.02 | locus YDR195W, strain ref2 0.988 | locus YDR297W, strain sur2, hits give low values 0.984 | locus YDR318W, strain mcm21, hits give low values 1.02 | locus YDR334W, strain swr1, hits give low values 0.949 | locus YDR335W, strain msn5, hits give low values 0.985 | locus YDR363W, strain ESC2, hits give low values 0.996 | locus YDR388W, hits give low values 1.03 | locus YDR392W, strain spt3, hits give low values 0.942 | locus YDR502C, strain sam2, hits give low values 1.01 | locus YEL003W, strain gim4, hits give low values 0.986 | locus YEL037C, strain rad23, hits give low values 0.974 | locus YEL061C, strain CIN8 (second series), hits give low values 0.97 | locus YEL061C, strain CIN8, hits give low values 1.02 | locus YER002W, strain NOP16, hits give low values 1 | locus YER015W, strain faa2, hits give low values 0.968 | locus YER016W, strain bim1, hits give low values 0.99 | locus YER110C, hits give low values 1.03 | locus YER111C, strain swi4, hits give low values 0.968 | locus YER155C, strain BEM2 (second series), hits give low values 0.955 | locus YER155C, strain BEM2, hits give low values 1.01 | locus YER167W, strain BCK2, hits give low values 1.03 | locus YFR010W, strain ubp6, hits give low values 0.984 | locus YGL078C, strain dbp3, hits give low values 1.04 | locus YGL086W, strain mad1, hits give low values 1.02 | locus YGL167C, strain pmr1, hits give low values 0.994 | locus YGL173C, strain kem1, hits give low values 0.99 | locus YGL227W, strain vid30, hits give low values 0.986 | locus YGL240W, strain doc1, hits give low values 0.977 | locus YGL248W, strain PDE1, hits give low values 1.02 | locus YGL253W, strain hxk2, hits give low values 0.987 | locus YGR078C, strain PAC10, hits give low values 1.02 and 1.01 | locus YGR135W, strain pre9, hits give low values 1.02 | locus YGR229C, strain SMI1, hits give low values 0.997 | locus YGR252W, strain gcn5, hits give low values 0.983 | locus YHR013C, strain ard1, hits give low values 0.992 | locus YHR027C, strain rpn1, hits give low values 0.992 | locus YHR030C, strain SLT2, hits give low values 1.02 and 1.01 | locus YHR079C, strain IRE1 (second series), hits give low values 1.02 | locus YHR079C, strain IRE1, hits give low values 1.02 | locus YHR094C, strain hxt1, hits give low values 1.03 | locus YHR129C, strain ARP1, hits give low values 1.02 | locus YHR142W, strain chs7, hits give low values 0.986 | locus YHR200W, strain rpn10, hits give low values 1.02 | locus YIL066C, strain RNR3, hits give low values 1.02 | locus YIL073C, strain SPO22, hits give low values 1.06 | locus YIL125W, strain kgd1, hits give low values 1.03 | locus YIR030C, strain dcg1, hits give low values 1.03 | locus YJL092W, strain hpr5, hits give low values 0.979 | locus YJL095W, strain BCK1 (second series), hits give low values 0.993 | locus YJL095W, strain BCK1, hits give low values 1.03 and 1.01 | locus YJL115W, strain asf1, hits give low values 0.976 | locus YJL129C, strain trk1, hits give low values 0.912 | locus YJL134W, strain LCB3, hits give low values 1.01 | locus YJL154C, strain vps35, hits give low values 0.968 | locus YJL164C, strain tpk1, hits give low values 1.01 | locus YJL166W, strain qcr8, hits give low values 0.978 | locus YJL168C, strain set2, hits give low values 1.02 | locus YJL187C, strain SWE1 (second series), hits give low values 1.02 | locus YJL187C, strain SWE1, hits give low values 0.986 | locus YJR043C, strain POL32, hits give low values 1.04 | locus YJR066W, strain TOR1, hits give low values 0.944
